We go through 30 compounds from PubChem BioAssay AID743157 (Broad Institute, 2013).

The structures appear in SMILES notation. Unmarked numbers belong to inactive results. Activity calls are given as the source filed them.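 How the source made its calls: active means cell killing, with a fitted active concentration at or below twice the top valid dose tested; inconclusive means flat fit with 30 to 70 percent signal loss, or poor fit; inactive means effect in the rising direction, plus the rest.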

The experiment in a line: viability loss in A549 lung cancer cells – cell-based, CellTiter-Glo luminescence, dry powder, set 4, cytotoxicity control, dose response (AID 743157). The conditions noted are these: CellTiter-Glo ATP luminescence, 72 h; series mostly up to 50 µM. In general terms: In ATP-based viability assays light output follows the ATP content of the culture.
For the compound `Cc1c(C(=O)O)sc2nc(/C=C/C3CC3)[nH]c(=O)c12`, the outcome was inactive. Same read-out and setting: the entry for `Cc1c(C(=O)O)sc2nc(/C=C/c3ccc4[nH]ccc4c3)[nH]c(=O)c12` is “inactive”; for `Cc1c(C(=O)O)sc2nc(/C=C/c3cccc(N4CCNCC4)c3)[nH]c(=O)c12` it is “inactive”. As for `Cc1c(C(=O)O)sc2nc(/C=C/c3ccc4ccccc4c3)[nH]c(=O)c12`, the result was inactive. For the compound `Cc1c(C(=O)O)sc2nc(/C=C/c3cccnc3N)[nH]c(=O)c12`, the activity change, negative = cytotoxicity was -7.98% [at 12 µM]. Take `Cc1c(C(=O)O)sc2nc(/C=C/c3ccccc3O)[nH]c(=O)c12`: the compound was classed as inactive. Same read-out and setting: the entry for `Cc1c(C(=O)O)sc2nc(/C=C/c3cccc(F)c3)[nH]c(=O)c12` is “inactive”; for `Cc1c(C(=O)O)sc2nc(/C=C/c3ccc(N)nc3)[nH]c(=O)c12` it is “inactive”. With `Cc1c(C(=O)O)sc2nc(/C=C/c3cccc(N4CCOCC4)n3)[nH]c(=O)c12`, the call was inactive. Take `Cc1c(C(=O)O)sc2nc(/C=C/c3ccc4[nH]ccc4n3)[nH]c(=O)c12`: the activity change, negative = cytotoxicity was 6.14% [at 12 µM]. With `COc1cccc(/C=C/c2nc3sc(C(=O)O)c(C)c3c(=O)[nH]2)c1`, the outcome was inactive. Same read-out and setting: next, `Cc1c(C(=O)O)sc2nc(/C=C/c3cccc(N)c3)[nH]c(=O)c12`: “inactive”; `Cc1c(C(=O)O)sc2nc(/C=C/c3ccccc3)[nH]c(=O)c12`: “inactive”. Turning to `Cc1c(C(=O)O)sc2nc(/C=C/c3cc4ccccc4cn3)[nH]c(=O)c12`, the compound was classed as inactive. `Cc1c(C(=O)O)sc2nc(/C=C/c3ccccn3)[nH]c(=O)c12`: the compound was called inactive.

Regarding `Cc1c(C(=O)O)sc2nc(/C=C/c3ccc4cc[nH]c4c3)[nH]c(=O)c12`, the outcome was inactive. Take `Cc1c(C(=O)O)sc2nc(/C=C/c3cnc4ccccc4c3)[nH]c(=O)c12`: the compound was called inactive.

Regarding `Cc1c(C(=O)O)sc2nc(CCc3cccc(O)c3)[nH]c(=O)c12`, the outcome was inactive. Still for that read-out and setting: the entry for `Cc1c(C(=O)O)sc2nc(/C=C/c3cccc(=O)[nH]3)[nH]c(=O)c12` is “inactive”; for `Cc1c(C(=O)O)sc2nc(/C=C/c3cccnc3)[nH]c(=O)c12` it is “inactive”.

Consider `Cc1c(C(=O)O)sc2nc(/C=C/c3ccnc4ccccc34)[nH]c(=O)c12`, for which the outcome was inactive. `Cc1c(C(=O)O)sc2nc(/C=C/c3ccncc3)[nH]c(=O)c12`: the compound was classed as inactive. For the compound `Cc1c(C(=O)O)sc2nc(/C=C/C=C/c3ccccc3)[nH]c(=O)c12`, the call was inactive. On the same count and under the same terms, the entry for `Cc1c(C(=O)O)sc2nc(/C=C/c3cccc(C(=O)O)c3)[nH]c(=O)c12` is “inactive”. The same measure, in the same setting: the entry for `Cc1c(C(=O)O)sc2nc(/C=C/c3cccc(O)c3)[nH]c(=O)c12` is “inactive”. `Cc1c(C(=O)O)sc2nc(/C=C/c3cccc([N+](=O)[O-])c3)[nH]c(=O)c12`: the call was inactive. Same read-out and setting: the entry for `Cc1c(C(=O)O)sc2nc(/C=C/c3cccc(C(F)(F)F)c3)[nH]c(=O)c12` is “inactive”; for `Cc1c(C(=O)O)sc2nc(/C=C/c3cccc(C(N)=O)c3)[nH]c(=O)c12` it is “inactive”; for `Cc1c(C(=O)O)sc2nc(/C=C/c3cccc(OC(F)(F)F)c3)[nH]c(=O)c12` it is “inactive”.

Turning to `Cc1c(C(=O)O)sc2nc(/C=C/c3ccc(O)cn3)[nH]c(=O)c12`, the activity change, negative = cytotoxicity was 4.16% [at 1.2 µM].
